# Measurements from PubChem BioAssay AID1794835 (Parasite Biology Lab, Institute for Biomedicine and …, 2023).
# The campaign covered roughly 2,500 compounds. About 45 (2%) were called active. No stated cut-off is given here; in the data, active means inhibition mostly above about 45% (no sharp cut-off); inactive means mostly below about 37%. Only a selection was taken, and actives are over-represented in it overall.
# Test: anti-Giardia activity of synthetic compounds – Compounds Australia Scaffold Library subset, 24/48 h, primary screen (AID 1794835);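 on inhibition: 0% = parasite counts in DMSO vehicle wells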
# Details: Giardia lamblia BRIS/91/HEPU/1279 trophozoite counts, imaging, at 10 µM
# [1] = measured here: growth inhibition at 24 h, stronger effect = higher value
compound,measurement,setting,value
Cc1ccc(NC(=O)C2=NN(CC(=O)Nc3ccc4c(c3)OCCO4)C(=O)CC2)cc1,inhibition,,inactive
Cc1ccc(NC(=O)c2cc3c(Cl)ccc4c3n2CCO4)cc1,inhibition,stronger effect = higher value,49.3% (active)
same,inhibition,[1],30.6%
Cc1ccc(NC(=O)c2ccc(=O)n(CCN3CCOCC3)n2)cc1,inhibition,stronger effect = higher value,2.3% (inactive)
same,inhibition,[1],1.4%
CCOc1ccc(NC(=O)CN2C(c3ccc(C)cc3)=CC(c3ccccc3)n3nnnc32)cc1 (configuration not stated),inhibition,,inactive
CCN(CC)CCN1C(=O)C(O)=C(C(=O)c2cccs2)C1c1ccc(C)o1 (configuration not stated),inhibition,stronger effect = higher value,15% (inactive)
O=c1ccc(-c2nnco2)cn1Cc1ccc(F)c2cccnc12,inhibition,,inactive
CC1CCN(C(=O)c2n[nH]c(=O)c3ccccc23)CC1,outcome,,inactive
same,inhibition,[1],4%
Cc1ccc(NC(=O)c2oc3ccccc3c2NC(=O)c2ccccc2)cc1,inhibition,stronger effect = higher value,1.2% (inactive)
CC1CCN(C(=O)c2oc3ccccc3c2NC(=O)c2ccc([N+](=O)[O-])o2)CC1,inhibition,stronger effect = higher value,95.2% (active)
same,inhibition,[1],87.8%
Cn1cc(S(=O)(=O)N2CCN(C(=O)Cc3c[nH]c4ccccc34)CC2)cc1C(N)=O,inhibition,,inactive
Cc1cc(NCc2ccccc2CN2CCCC2)nc(-c2ccncc2)n1,inhibition,,inactive
Cc1nn(-c2ccc(F)cc2)c2sc(C(=O)N3CCCCC3C(N)=O)cc12 (configuration not stated),inhibition,,inactive
Cc1nn(Cc2ccccc2)c2sc(C(=O)N3CCN(C(=O)N4CCCCC4)CC3)cc12,inhibition,stronger effect = higher value,14% (inactive)
Cc1nn(-c2ccccc2)c2sc(C(=O)N3CCCCC3)cc12,inhibition,stronger effect = higher value,39.6% (active)
same,inhibition,[1],21.1%
COc1ccccc1N1CCN(C(=O)c2ccc3[nH]c(C)c(C)c3c2)CC1,inhibition,stronger effect = higher value,36.6% (inactive)
COc1ccccc1N1CCN(C(=O)c2cc3c(C)nn(-c4ccc(C)cc4)c3s2)CC1,inhibition,stronger effect = higher value,65.7% (active)
same,inhibition,[1],48%
COc1ccccc1N1CCN(C(=O)c2cc(C3CC3)[nH]n2)CC1,outcome,,inactive
same,inhibition,[1],9.6%
Cc1ccc(-c2ncc(C(=O)NC3CCCCCC3)c(C)n2)cc1,outcome,,inactive
same,inhibition,[1],6.7%
COc1cccc(CNC(=O)Cn2ccc3sccc3c2=O)c1,inhibition,stronger effect = higher value,6.6% (inactive)
same,inhibition,[1],0.5%
COc1cccc(N2CCN(C(=O)C3CCN(c4nc(NC(C)=O)ns4)CC3)CC2)c1,inhibition,stronger effect = higher value,16.2% (inactive)
same,inhibition,[1],7.9%
CCCc1cc(N2CCOCC2)n2nc(C)c(-c3ccccc3)c2n1,inhibition,stronger effect = higher value,20.2% (inactive)
Cc1cc(NC(=O)CN2c3ccccc3NC3=C(C(=O)CC(C)(C)C3)C2c2ccccc2)no1 (configuration not stated),inhibition,,inactive
Cn1cnc2onc(C(=O)NC3CCCCC3)c2c1=O,inhibition,,inactive
O=S(=O)(c1cccc(F)c1)N1CC(OCc2cccc(F)c2)C1,inhibition,stronger effect = higher value,10% (inactive)
same,inhibition,[1],1.5%
Cc1nc2sccn2c1-c1nc(-c2ccccc2)c(C(=O)c2ccc3c(c2)NC(=O)CO3)s1,inhibition,stronger effect = higher value,7% (inactive)
same,inhibition,[1],1.6%
Nc1c(-c2nc(-c3ccccc3)cs2)c2ccccn2c1C(=O)c1ccc2c(c1)OCO2,inhibition,stronger effect = higher value,83.1% (active)
same,inhibition,[1],63.2%
COc1ccc(C(=O)c2c(N)c(-c3nc(-c4cc(OC)ccc4OC)cs3)c3ccccn23)cc1,outcome,,inactive
same,inhibition,[1],3.8%
COc1cccc(C(=O)N2CCN(CC3CCCO3)CC2)c1 (configuration not stated),inhibition,,inactive
CCOc1ccc(NC(=O)N2Cc3cccn3-c3ccccc32)cc1,inhibition,,inactive
CN1CCCN(c2ncnc3cc(Cl)ccc23)CC1,inhibition,,inactive
N=C1C(c2nc(-c3ccc(Cl)cc3)cs2)=C(O)CN1CCc1ccccc1,inhibition,,inactive
COc1ccc(-c2csc(-n3nccc3C(F)(F)F)n2)cc1OC,inhibition,stronger effect = higher value,27.9% (inactive)
same,inhibition,[1],8%
COc1ccc(-c2csc(C3=C(O)CN(CC(C)(C)CN(C)C)C3=N)n2)cc1OC,inhibition,stronger effect = higher value,76.8% (active)
same,inhibition,[1],23.9%
Cc1ccc(COCc2nn(C)c3c2CN(C(=O)Nc2ccccc2)CC3)cc1,outcome,,inactive
same,inhibition,[1],4.7%
CCn1cc(C(=O)NCc2ccccc2)c(=O)c2ccc(C)nc21,inhibition,stronger effect = higher value,6.1% (inactive)
same,inhibition,[1],8.9%
Cc1ncncc1C(=O)N1CCN(CC(O)C(C)(C)C)CC1 (configuration not stated),inhibition,,inactive
COc1ccc(Nc2cc(C)nc(N3CCN(C(=O)Nc4cccc(OC)c4)CC3)n2)cc1,inhibition,stronger effect = higher value,86.6% (active)
same,inhibition,[1],49.4%
COc1ccc(Nc2cc(C)nc(N3CCN(C(=O)c4ccccc4)CC3)n2)cc1,inhibition,stronger effect = higher value,29.3% (inactive)
same,inhibition,[1],5.55%
COc1ccc(NC(=O)N2CCN(c3cc(C)nc(N4CCOCC4)n3)CC2)cc1,inhibition,stronger effect = higher value,44.4% (inactive)
same,inhibition,[1],12.7%
CN(C)C(=O)CN1CCCN(Cc2ncc(C(C)(C)C)o2)CC1,inhibition,stronger effect = higher value,1.9% (inactive)
same,inhibition,[1],6.5%
CCN(Cc1ccccc1)C(=O)c1cc(-c2ccccc2)n[nH]1,inhibition,stronger effect = higher value,36.1% (inactive)
same,inhibition,[1],19.1%
Cc1noc(C)c1S(=O)(=O)N1CCC(C(=O)NCC(c2ccccc2)N(C)C)CC1 (configuration not stated),outcome,,inactive
same,inhibition,[1],10.5%
Cc1nn(C)c2sc(C(=O)N3CCN(S(=O)(=O)c4ccc(Br)cc4)CC3)cc12,inhibition,stronger effect = higher value,10.6% (inactive)
COc1ccc2c(c1)CCc1c-2noc1-c1ccc(NC(=O)c2cc(C)nn2C)cc1,inhibition,,inactive
CCOc1ccc(C(=O)Nc2ccc(-c3nnc4n3CCCCCC4)cc2)cc1,inhibition,,inactive
COc1ccc(NC(=O)c2ccc(-c3cc(NC4CCCCC4)ncn3)cc2)cc1,inhibition,stronger effect = higher value,51% (active)
same,inhibition,[1],17.1%
Cc1ccc(CNC(=O)N2CCN(C3=CC4=NCC(C)N4C=N3)CC2)cc1 (configuration not stated),inhibition,stronger effect = higher value,11.9% (inactive)
same,inhibition,[1],18.7%
Cc1ccc2c(c1)NC(c1ccc(C)o1)=NC(c1cccs1)=N2,inhibition,stronger effect = higher value,54.6% (active)
same,inhibition,[1],15.2%
Fc1ccc(C2=Nc3ccc(Cl)cc3NC(c3cccs3)=N2)cc1,outcome,,inactive
same,inhibition,[1],23%
CCn1c(C2CCN(C(=O)c3ccc(Br)cc3)C2)nc2cccnc21 (configuration not stated),inhibition,,inactive
CCCn1c(=O)c(C)nc2cc(-c3noc(-c4cccc(NC(=O)c5ccco5)c4)n3)ccc21,inhibition,,inactive
COc1cc(OC)c(N2CC(C(=O)N3CCc4sccc4C3)CC2=O)cc1Cl (configuration not stated),inhibition,,inactive
O=[N+]([O-])c1cc(F)ccc1Sc1nnc(N2CCOCC2)s1,inhibition,stronger effect = higher value,60.8% (active)
same,inhibition,[1],30.9%
C1CCC(Sc2nnc(N3CCOCC3)s2)C1,inhibition,,inactive
O=[N+]([O-])c1ccccc1Sc1nnnn1C1CCOCC1,inhibition,stronger effect = higher value,8.6% (inactive)
same,inhibition,[1],6.15%
CCCC(=O)Nc1ccc2nc(N3CCCC3)cc(C(=O)O)c2c1,inhibition,,inactive
COc1ccc(CN2CCN(C(=O)c3c(C)oc4c3C3=NCCN3C=N4)CC2)c(OC)c1OC,inhibition,stronger effect = higher value,7.4% (inactive)
same,inhibition,[1],3%
Cc1ccccc1C(=O)Nc1cnc(N2CCNCC2)c(C(=O)N(C)Cc2ccccc2)c1,inhibition,stronger effect = higher value,15.2% (inactive)
same,inhibition,[1],10.2%
CCC(=O)N1CCC(Oc2ccc(C(=O)N3CCOCC3)cn2)CC1,inhibition,,inactive
Cc1nnc2n1CCN(C(=O)c1cc(Br)c[nH]1)C2,inhibition,,inactive
COc1cc(N2CCn3c(nc4cc(Cl)ccc43)C2)ccc1NC(=O)COc1ccccc1,inhibition,,inactive
COc1c(C)cnc(Cn2cnc([N+](=O)[O-])c2)c1C,inhibition,stronger effect = higher value,83% (active)
same,inhibition,[1],25.8%
Cc1noc(-c2c(C)sc(C)c2S(=O)(=O)NCc2ccccc2)c1C,inhibition,stronger effect = higher value,30.5% (inactive)
Cc1ccc(C(=O)N2CCC(Oc3ncccc3C(=O)N3CCCCC3)C2)c(C)c1 (configuration not stated),outcome,,inactive
same,inhibition,[1],0.6%
COc1ccc2oc(-c3noc(C(=O)NCCN4CCCCCC4)n3)c(C)c2c1,inhibition,stronger effect = higher value,56.6% (active)
same,inhibition,[1],11.6%
COc1ccc2oc(-c3noc(C(NC(=O)c4ccco4)C(C)C)n3)c(C)c2c1 (configuration not stated),inhibition,stronger effect = higher value,9.9% (inactive)
same,inhibition,[1],18.3%
Cc1ccc2oc(-c3noc(C(=O)NCC4CCCO4)n3)c(C)c2c1 (configuration not stated),outcome,,inactive
same,inhibition,[1],2%
Cc1cccc(-c2nc(Cn3nnc(C(=O)Nc4ccc5c(c4)OCCO5)c3N)c(C)o2)c1,inhibition,,inactive
CCOc1ccc(CCNC(=O)c2c(C)oc3c2C2=NCCN2C=N3)cc1OCC,inhibition,stronger effect = higher value,17.8% (inactive)
CSc1ccc(CCNC(=O)c2ccc3c(c2)nc2n3CCOC2)cc1,inhibition,stronger effect = higher value,12.8% (inactive)
CCOc1ccc(CCNC(=O)c2ccc3c(c2)nc2n3CCOC2)cc1OCC,inhibition,stronger effect = higher value,79.8% (active)
same,inhibition,[1],27.2%
Cc1ccc(-c2nc3ccccc3n2Cc2cccc(F)c2)o1,inhibition,stronger effect = higher value,16.3% (inactive)
same,inhibition,[1],22.1%
COc1ccc(C2(C(=O)N3CCC(Cc4nc(-c5ccc(F)cc5)no4)CC3)CC2)cc1,outcome,,inactive
same,inhibition,[1],11.4%
C=CCn1c(SCC(=O)N2CCCCC2)nc2scc(-c3ccco3)c2c1=O,inhibition,stronger effect = higher value,5.6% (inactive)
same,inhibition,[1],6.8%
CCCCn1nnnc1CN1CCCC1Cn1cncn1 (configuration not stated),outcome,,inactive
same,inhibition,[1],2%
O=C(Nc1ccn(Cc2cccnc2)n1)c1ccc2n[nH]nc2c1,inhibition,,inactive
O=C(Cc1csc2nc(-c3ccccc3)cn12)Nc1ccc(Cl)cc1,inhibition,stronger effect = higher value,67.7% (active)
same,inhibition,[1],47.6%
O=C(Cn1nccc1-c1ccncc1)Nc1ccc(Cl)cc1,inhibition,,inactive
O=C(Cc1csc2nc(-c3ccccc3)cn12)NCCc1cccs1,outcome,,inactive
same,inhibition,[1],0.1%
Cc1oc(-c2cccs2)nc1Cn1cccn1,inhibition,,inactive
O=C(Cc1noc(-c2ccoc2)n1)NC1CCCCC1,inhibition,stronger effect = higher value,3.1% (inactive)
same,inhibition,[1],4.9%
Cc1ccc(C)c(-c2cc3c4nn(CC(=O)N(C)c5ccc(F)cc5)c(=O)n4ccn3n2)c1,inhibition,stronger effect = higher value,96.3% (active)
same,inhibition,[1],79.6%
O=C(Cn1nc2c3cc(-c4ccccc4)nn3ccn2c1=O)N1CCCc2ccccc21,inhibition,,inactive
Cc1ccc(CNC(=O)c2ccc3nn(CC(=O)N(C)c4ccccc4)c(=O)n3c2)cc1,inhibition,,inactive
O=S(=O)(Cc1ccc(C(F)(F)F)cc1)Cc1noc(C2CC2)n1,outcome,,inactive
same,inhibition,[1],12.6%
CCc1nccn1CC1CCCN1 (configuration not stated),outcome,,inactive
same,inhibition,[1],0.2%
Cc1ccc(N2C(=O)N[C@@H]3C[C@]2(C)Oc2c(O)cc(C(C)(C)C)cc23)cc1C,inhibition,,inactive
Cc1c(-c2nc(-c3ccccc3)no2)nnn1-c1cccc(Cl)c1,inhibition,,inactive
Cc1ccc(NC(=O)Cc2nc(-c3ccc4c(c3)CC(=O)N4C)cs2)cc1,inhibition,stronger effect = higher value,10% (inactive)
same,inhibition,[1],9.8%
CN(C)C(=O)Cc1nc(CN2CCc3c(ncn3C)C2)cs1,outcome,,inactive
same,inhibition,[1],1.4%
Cc1ccc(C)c(NC(=O)Cc2nc(Cn3cnc([N+](=O)[O-])c3)cs2)c1,inhibition,stronger effect = higher value,59.9% (active)
same,inhibition,[1],8.45%
